In the library only some 21% were active in any assay of this set; here they are far more common.
ClpP mod: qHTS Assay for Activators of ClpP | ATP-dependent Clp protease proteolytic subunit (Bacillus subtilis (strain 168)), P80244 | 340,000 compounds, 1.9% hits | purified B. subtilis ClpP, FRET peptide cleavage, 20 min | Potency, µM (top dose mostly 57.5 µM), inactives show at the top dose activity change, negative = active; active = well fitted falling curve with a large enough effect; inconclusive = small, poorly fitted or top-dose-only effect; inactive = no such curve, though single readings can be large or run the other way; note: potency is the fitted concentration of half-maximal effect; the source files actives as falling curves though it sought activators and does not explain the sign; nearly all actives have a fitted effect of over 65% in size
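Purified B. subtilis ClpP, 10 microg/mL final in Tris/HCl pH8 with KCl, BSA, glycerol and Tween-20, cleaved an Abz/nitrotyrosine-quenched decapeptide. Fluorescence (ex 320, em 430) was read at 0 and 20 min at room temperature. Delta was normalized to 5.8 microM ADEP and DMSO/no-enzyme controls.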
IL-1B inflam inh: qHTS for Inhibitors of Inflammasome Signaling: IL-1-beta AlphaLISA Primary Screen. 360,000 compounds, 4.7% hits. AID 743279, 2014. THP-1 LPS/ATP IL-1B secretion, AlphaLISA, 16 h; stronger effect = lower value. activity change, % at 57.5 µM; in the data active = activity change below about -50%; inconclusive = mostly about -30% to -49%; note: % is set by controls: 0 for no effect and ±100 for the full control effect
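THP-1 cells pretreated 1 hr with compounds (up to 57.5 uM final), then stimulated with LPS (250 ng/mL final) plus ATP (1.25 mM final); secreted IL-1B measured by AlphaLISA after 16 hr, decreased signal indicating inhibition.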
DRD3 agonist: qHTS of D3 Dopamine Receptor Agonist: qHTS. D3R DiscoveRx beta-arrestin cells, luminescence, 90 min. D(3) dopamine receptor (Homo sapiens), P35462. max activation, %. 410,000 compounds, 0.58% hits; in the data active = max activation above about 30%; note: 0% is about no effect
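Agonist mode: compounds and dopamine controls were applied to plated cells for 90 min at 37 degrees C after an overnight attachment at 1500 cells/well. Luminescent read-out followed 30 - 60 minutes at room temperature with DiscoveRx detection reagent.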
TDP1 cell CPT: qHTS for Inhibitors of human tyrosyl-DNA phosphodiesterase 1 (TDP1): qHTS in cells in presence of CPT | chicken DT40 Tdp1-/-;hTDP1 cells + 20 nM CPT, ATP luminescence, 48 h | Potency, µM (titrated, usually from 46.2 µM), without a hit: at the highest dose activity change, negative = growth inhibition, most hits filed as inhibitors | 420,000 compounds, 12% hits; note: potency is the fitted concentration of half-maximal effect; % is set by controls: 0 for no effect and ±100 for the full control effect; nearly all actives have a fitted effect of over 55% in size
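Cell growth measured by CellTiter-Glo luminescence after a minimum 48 h, 37 C compound exposure with 20 nM CPT in Tdp1-knockout DT40 cells stably expressing hTDP1, seeded 400/well; qHTS titration format.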
D3 antag: qHTS of D3 Dopamine Receptor Antagonist: qHTS. max response, negative = inhibition, %. D3R cells, DiscoveRx beta-arrestin luminescence, antagonist mode; stronger effect = lower value. D(3) dopamine receptor (Homo sapiens), P35462. AID 652054, 2013. 360,000 compounds, 2.5% hits; in the data active = max response below about -50%; inconclusive = no clear call, values can overlap the other calls; note: % is set by controls: 0 for no effect and ±100 for the full control effect
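Cells expressing the human receptor were seeded at 1500 cells/well, incubated overnight at 37 degrees C in 5% CO2, then exposed to library compounds with dopamine controls for 90 minutes at 37 degrees C before luminescent detection.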
TDP1 cell noCPT: qHTS for Inhibitors of human tyrosyl-DNA phosphodiesterase 1 (TDP1): qHTS in cells in absence of CPT. DT40 Tdp1-/- hTDP1 cells, no CPT, ATP luminescence, 48 h. Potency, µM (doses to about 46.2 µM), inactives show at the highest dose activity change, negative = growth inhibition, usual class: inhibitors. 420,000 compounds, 15% hits; note: potency is the fitted concentration of half-maximal effect; % is set by controls: 0 for no effect and ±100 for the full control effect; nearly all actives have a fitted effect of over 55% in size
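Chicken DT40 Tdp1-/- cells stably complemented with human TDP1 were seeded at 400 cells/well with DMSO in place of 20 nM camptothecin. After compound pinning, cells grew at least 48 hr at 37 °C; viability read by CellTiter-Glo luminescence.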
* marks the source's active call; other numbers are inactive results; ? = inconclusive; nt = no result shown. Unless noted, calls come from the whole dose curve; as a rule, active = well fitted inhibition curve with a large enough effect; inconclusive = small, poorly fitted or top-dose-only effect; inactive = flat fitted curve, though single readings scatter.

SMILES | ClpP mod | IL-1B inflam inh | DRD3 agonist | TDP1 cell CPT | D3 antag | TDP1 cell noCPT
CN(C(=O)c1ccc(NC(=O)Cc2ccc(NC(=O)C3CCN(C(=O)CCc4ccccc4)CC3)cc2)cc1)C1CC1 | -0.1% | -8.9 | -15.9 | 25.9µM* | -1.4 | 18.4µM*
Cn1nc(-c2cccnc2)nc2c(=O)n(C)c(=O)nc1-2 | -1.9% | nt | nt | 1.12µM* | nt | 1.26µM*
O=C(NCCN1CCC(n2c(=O)[nH]c3ccccc32)CC1)c1cccs1 | -1.1% | -9.0 | -16.5 | -5.6% | -102.7* | 2.8%
c1cncc(-c2ccc3[nH]ccc3c2)c1 | 1.9% | -2.6 | 13.9 | ? | 6.9 | ?
O=c1[nH]c2ccccc2nc1/C=C/c1ccc(F)cc1 | nt | 18.4 | 5.1 | ? | 2.9 | ?
COc1ccc(C(=O)N/C(=C\c2ccc(Cl)cc2)C(=O)NCc2ccncc2)cc1 | -2.5% | ? | 0.2 | -28.3% | -3.8 | -28.0%
Nc1nc(NCCO)nc(N2CCCCCC2)c1[N+](=O)[O-] | 0.1% | -16.8 | 0.3 | -5.5% | -0.1 | -4.0%
CC(=O)c1ccc(N2CCN(Cc3cc(=O)n4c(-c5ccccc5)csc4n3)CC2)cc1 | nt | 30.9 | -11.5 | ? | -4.9 | 20.6µM*
COc1ccc(/C=C/c2ccc3c(Br)ccc(O)c3n2)cc1 | nt | 102.9 | -19.9 | 10.3µM* | ? | 20.6µM*
CN(CC(=O)Nc1cccc(F)c1)C(=O)c1cn(-c2ccccc2)nc1-c1ccc(Cl)cc1 | -22.2% | -59.9* | -7.9 | ? | -2.3 | ?
COc1ccccc1N(CC(=O)NCCc1ccccc1)C(=O)CCC(=O)Nc1cc(C)ccn1 | nt | -5.3 | 2.9 | -18.4% | 1.4 | -25.6%
CCc1ccc(/C=C2/SC(=S)N(CCC(=O)NCCCN3CCOCC3)C2=O)cc1 | -1.1% | -29.5 | 8.7 | -30.0% | 13.5 | -21.3%
CC(C)N(C(=O)[C@H]1C[C@H](CC(=O)NCCC2=CCCCC2)C(=O)N2CCc3c([nH]c4cc(-c5ccco5)ccc34)[C@]12C)C(C)C | 3.4% | -68.7* | 18.4 | ? | 28.1 | ?
CC(CCc1ccccc1)NCC#N (stereo unspecified) | 0.7% | 0.0 | 32.3* | -25.5% | -5.6 | 25.4%
COc1ccc(C)cc1NC(=O)N1CCC(CN2CCOCC2)CC1 | -1.4% | nt | 8.7 | 1.3% | nt | 16.8%
CCc1ccc(C(=O)COC(=O)c2cncc(Br)c2)cc1 | nt | 30.4 | 3.9 | 4.8% | 8.6 | 5.0%
O=C(c1ccc(Br)cc1)C(CN1CCOCC1)c1ccccc1 (stereo unspecified) | -2.2% | -98.1* | -42.6 | 1.3µM* | -87.8* | 2.06µM*
CCCCc1nnc(NC(=O)CCS(=O)(=O)c2ccc(C)cc2)s1 | -0.4% | 5.7 | -2.3 | 13µM* | -16.0 | ?
Cc1cccc(OCC(=O)NCC(=O)N/N=C/c2cc(Br)cc(Br)c2O)c1 | nt | 96.6 | -24.8 | ? | -80.9* | ?
N=C(N)SCc1cccc2c(=O)cc(-c3ccccc3)oc12 | -3.6% | nt | nt | 4.47µM* | nt | 7.08µM*
CCOc1ccc(C(C#N)N2CCOCC2)cc1OC (stereo unspecified) | -1.1% | 13.2 | 2.0 | 6.5% | -7.4 | -3.4%
C1=Nc2ccccc2CN1c1ccccc1 | -0.9% | 8.3 | 4.9 | -4.1% | 5.8 | ?
Cc1cccc(NC(=O)c2ccc(F)c(S(=O)(=O)NCc3ccc4c(c3)OCO4)c2)c1 | 0.1% | nt | 8.4 | -10.2% | nt | -20.4%
CCCOc1ccccc1-c1nc2c([nH]1)c(=O)[nH]c(=O)n2C | 31.6µM* | -9.0 | -14.6 | -16.6% | 47.6 | -29.3%
CCCCNC(=O)c1ccc2nc(CC)c(N(C)Cc3cccs3)n2c1 | -5.3% | -74.0* | 0.8 | 18.4µM* | ? | ?
SMILES | ClpP mod | IL-1B inflam inh | DRD3 agonist | TDP1 cell CPT | D3 antag | TDP1 cell noCPT
Cc1ccc(NC(=O)CNc2cccc(Br)c2)cc1S(=O)(=O)N1CCOCC1 | -0.8% | -51.9* | -4.0 | ? | 10.2 | 16.4µM*
COc1ccc(C(=O)NCCSc2ccccc2)cc1 | 1.1% | -13.9 | -9.4 | -13.4% | 0.0 | -19.4%
Cc1cc(NC(=O)c2cccnc2)cc(-c2nc3cc(Cl)ccc3o2)c1O | 0.6% | nt | -9.6 | nt | nt | nt
O=[N+]([O-])c1cc2c(cc1/C=N\NS(=O)(=O)c1ccccc1)OCO2 | 0.3% | -12.0 | 8.3 | 9.2µM* | -9.8 | ?
Oc1ccc(/C=N/Nc2cc(N3CCCC3)nc(N3CCCC3)n2)cc1 | -22.6% | -101.1* | 10.7 | ? | -14.2 | ?
Cc1cc(C)cc(NC(=O)Oc2ccccc2N2CCCCC2)c1 | nt | nt | -4.0 | 0.3% | 11.0 | -21.4%
COc1ccccc1NC(=O)CSCc1cc(=O)n2c(C)csc2n1 | -1.4% | 35.3 | -16.0 | -16.7% | 18.8 | 22.3%
CC(C)Cc1cc(C(=O)N(C)C2CCCN(Cc3ccccc3F)C2)n(C)n1 (stereo unspecified) | -3.7% | 32.0 | 0.9 | ? | -6.1 | ?
Cc1cccc(-n2c(C)nc3cc(C(=O)NC4CCCCCC4)ccc32)c1 | 0.2% | nt | -15.2 | 13µM* | nt | 23.1µM*
Fc1ccccc1COc1ccccc1/C=N/Nc1nc(N2CCCC2)nc(N2CCCC2)n1 | 13.3% | 3.7 | 7.8 | ? | 67.4 | 20.6µM*
CCc1cc(=O)oc2cc(OCC(=O)NCCCn3ccnc3)ccc12 | 4.3% | -0.2 | -9.0 | -8.3% | -23.8 | 0.5%
COc1ccc(OC)c(Nc2ncc3c(n2)CCN(Cc2cc(OC)c(OC)c(OC)c2)C3)c1 | -7.4% | nt | -10.9 | 5.8µM* | nt | 7.31µM*
